The values that follow come from PubChem BioAssay AID540257 (Southern Research Specialized Biocontainment Screening …, 2011).

SMILES strings stand for the structures. About 15 (0.8%) of roughly 1,800 compounds were called active. These entries were drawn from the full list. Potency and affinity values are given separately. Values without a mark were called inactive. The rule behind the calls is not given here.

A short description of this assay: antiviral activity against H1N1 influenza, dose response, cell-based, strain KY136 (AID 540257). The note with it: H1N1 KY136 influenza antiviral cell assay, % inhibition; series mostly up to 40 µM; inhibition: at the top concentration.
One may read the inhibition as the relative decrease from the control value, in per cent. Take `CC(=O)NC(c1ccccc1)c1cc([N+](=O)[O-])c2cccnc2c1O` (stereo not drawn): the “inhibition” value is -0.23%.
With `Nc1[nH]c(N=NC(=O)c2ccccc2O)c2ccccc12` the figure was -1.36%; with `COc1cc(-c2n[nH]c(=S)n2-c2cccc(C(F)(F)F)c2)cc(OC)c1OC`, -0.46%; with `O=C(CCCN1C(=O)/C(=C/c2ccc3c(c2)OCO3)SC1=S)Nc1ccc(C(=O)O)cc1`, -1.62%.
As to `CN1CCN(NC(=O)CN2C(=O)/C(=C/c3ccccc3Cl)SC2=S)CC1`, the “inhibition” value was 0.15%.
To `CCOC(=O)c1ccc(Nc2c(CC)c(C)nc3ncnn23)cc1` belongs -0.18%; to `COc1ccccc1N1CCN(C(=O)CCCn2c(=O)[nH]c3ccsc3c2=O)CC1`, -0.55%.
With `O=C1CCCC2=C1C1(CCCCC1)N=C(Nc1nc3ccccc3s1)N2` the figure was -0.46%.
With `O=C(O)c1cccc2c1/C(=N/O)c1ccccc1-2` the figure was -1.51%.
Consider `O=C(COC(=O)c1ccc([N+](=O)[O-])cc1)Nc1cccnc1Cl`, for which the “inhibition” value was 2.51%.
With `C[n+]1c(/C=C/c2ccc(O)cc2)ccc2ccccc21` the figure was -0.74%; with `COc1cc(C=NO)nc(-c2ccccn2)c1`, -15.2%; with `O=[N+]([O-])c1cccc(C=Nc2cc3c(cc2Br)OCCO3)c1`, 0.23%.
`CCOc1ccccc1CNC(=O)c1ccc2c(c1)N(CC)CCS2`: the “inhibition” value was -6.06%.
To `Clc1ccc(-c2nnc(N3CCCC3)nn2)cc1` belongs 1.97%; to `CCCS(=O)(=O)n1nc(-c2ccccc2)cc1N`, 1.16%; to `O=C(Nc1ccc(N2CCOCC2)cc1)Nc1ccc(Cl)c(Cl)c1`, -14.1%.
For `O=C1CC(c2ccccc2)Cc2nc(NCc3ccco3)ncc21` (stereo not drawn), the “inhibition” value was 13.9%.
To `Nc1nc(Nc2ccccc2)nc(NCc2ccco2)c1[N+](=O)[O-]` belongs -3.58%; to `C=CC[n+]1c(/C=C2\C=Cc3cc(C)ccc3N2CC)ccc2ccccc21`, -1.51%.
With `O=C1C(=C(c2ccccc2)c2ccccc2)Nc2ccccc21` the figure was 4.26%; with `O=C(CN1CCN(S(=O)(=O)c2ccccc2)CC1)Nc1ccc(N2CCOCC2)cc1`, 0.12%.
To `O=S(=O)(c1cccs1)N1CCN(CC(O)COc2cc(Cl)ccc2Cl)CC1` (stereo not drawn) belongs -12.7%; to `O=C(CCc1ccccc1)Nc1cc2c(cc1Cl)OCCO2`, 3.94%; to `O=C(COC(=O)[C@H](Cc1c[nH]c2ccccc12)NC(=O)c1cccs1)NCc1ccccc1`, 4.26%.
For the compound `O=C(Nc1ccccc1C(=O)NCc1cccnc1)c1ccc(Cl)cc1Cl`, the “inhibition” value is -1.04%.
To `c1ccc(Cn2nnc3c(N4CCCCCC4)ncnc32)cc1` belongs 0%; to `CCOC(=O)N1CCN(c2cc(=O)n(-c3ccc(C)cc3)c(=O)[nH]2)CC1`, 0.45%; to `O=C1C(Nc2ccc(O)cc2)=C/C(=N/S(=O)(=O)c2cccs2)c2ccccc21`, -5.8%.
With `O=C(NC(=S)NNC(=O)c1cnccn1)c1ccc(Cl)cc1` the figure was -2.73%; with `O=C1CSC(=S)N1N=Cc1ccccc1O`, -1.49%.
`O=C(Nc1cccc(Cl)c1)c1cc(N=Nc2ccc([N+](=O)[O-])cc2Cl)ccc1O`: the “inhibition” value was -2.11%.
As to `CC(=O)N1CCC(N(CCCOC(C)C)C(=O)Nc2ccc(Cl)cc2)CC1`, the “inhibition” value was 0.58%.
Consider `CCOC(=O)c1c(C2CC2)csc1NC(=O)COC(=O)c1ccc[n+]([O-])c1`, for which the “inhibition” value was -0.55%.
To `COCc1cc(=O)[nH]c(Nc2nc3ccccc3o2)n1` belongs 0.12%.
`O=[N+]([O-])c1ccc(O)c(/C=N/Nc2nn[nH]n2)c1`: the “inhibition” value is -2.43%.
To `Cc1ccc(C(=O)Nc2nc(-c3ccccn3)cs2)o1` belongs -1.74%.
On to `COc1ccc(CC(=O)N2N=C(C)CC2(O)c2cccnc2)cc1OC` (stereo not drawn), for which the “inhibition” value was 0.64%.
With `CCOc1ccc(OCCOCCn2ccnc2)cc1` the figure was 1.34%; with `Cc1ccc(S(=O)(=O)N2CCN(C(=O)c3ccc(N4CCCC4)c([N+](=O)[O-])c3)CC2)cc1`, -1.55%; with `COc1ccc(CNC(=O)Cn2ccc([N+](=O)[O-])n2)cc1OC`, 1.93%.
To `CCN(C(C)=O)c1cnc(C=NNC(N)=S)c2ccccc12` belongs -5.03%; to `Cc1cc2ncn(C(=O)c3c(-c4ccccc4Cl)noc3C)c2cc1C`, 0.59%.
To `Oc1c(C(Nc2ccccn2)c2ccccn2)ccc2cccnc12` (stereo not drawn) belongs -3.95%; to `COc1ccc(N2CCN(CCNC(=O)Nc3ccc([N+](=O)[O-])cc3OC)CC2)cc1`, -2.3%; to `CCOc1ccc(N=Cc2c(O)cc(C)oc2=O)cc1`, -0.39%.
Regarding `CN(C)c1ccc(N=Nc2ccccc2C(=O)OCC(=O)N(C)c2ccccc2)cc1`, the “inhibition” value is 1.62%.
With `NC(=O)NC(=O)CC1S/C(=N/N=C2\CSC(=O)N2)NC1=O` (stereo not drawn) the figure was 0.45%.
With `CC(=O)Oc1ccc(NC(=O)Cc2ccccc2)cc1` the figure was -0.12%.
With `COc1ccc2cc3c(N)nn(C(=O)Cc4ccccc4OC)c3nc2c1` the figure was -1.82%.
For `CN(C)c1ccc(CN2CC=C(c3ccc(F)cc3)CC2)cc1`, the “inhibition” value was -1.04%.
Consider `CC(NS(C)(=O)=O)C(c1cccs1)N1CCN(c2ccccc2)CC1` (stereo not drawn), for which the “inhibition” value was 0.3%.
With `Cc1ccccc1NC(=S)N/N=C/c1ccc(O)cc1O` the figure was -5.22%; with `O=C(N/N=C/c1ccco1)Nc1ccccc1`, 0.15%; with `COc1ccc(C2C3=C(CC(C)(C)CC3=O)Oc3ncn(Cc4ccco4)c(=N)c32)cc1` (stereo not drawn), 2.82%.
With `Cc1ccccc1CNC(=O)CCC(=O)N1CCOc2ccc(Cl)cc21` the figure was 1.35%; with `CCC(C)NC(=O)CN1C(=O)COc2ccc(S(=O)(=O)N3CCOCC3)cc21` (stereo not drawn), 0.81%; with `CS(=O)(=O)N1CCC(Oc2cccc(C(=O)NCCCC3CCCC3)c2)CC1`, -2.3%.
Consider `CC(/C=C/c1ccccc1)=N\NC(=O)Cn1nc(C)cc1C`, for which the “inhibition” value is 0%.
With `O=C(Cn1c(=O)c(C(F)(F)F)nc2ccccc21)N1CCC2(CC1)OCCO2` the figure was 1.56%; with `Cc1cccn2c(=O)c(C=C(C#N)C#N)c(N3CCN(c4ccccc4)CC3)nc12`, 0.28%; with `CCCCN1C(=O)NC2NC(=O)NC21` (stereo not drawn), -2.02%.
With `CC(C)C(C(=O)Nc1ccccc1F)N1C(=O)c2ccccc2C1=O` (stereo not drawn) the figure was 0.58%; with `O=C(Nc1ccccc1)c1ccc[n+](Cc2ccc([N+](=O)[O-])cc2)c1`, 2.67%; with `O=C1C(NS(=O)(=O)c2cccs2)=C(N2CCN(c3ccccc3)CC2)C(=O)c2ccccc21`, -2.3%.
To `Fc1cccc(Nc2ncnc3c2cnn3-c2ccccc2)c1` belongs -16%; to `O=C1c2ccccc2C(=O)c2c1cccc2N1CCOCC1`, -0.45%.
Consider `O=C(N/N=C/C1C(=O)NC(=S)N(c2ccccc2)C1=O)c1cc(Br)c(O)c(Br)c1` (stereo not drawn), for which the “inhibition” value is -1.19%.
With `CCOC(=O)c1sc(NC(=O)c2ccc3ncsc3c2)nc1C` the figure was 4.13%; with `O=[N+]([O-])c1cc(Br)c2nsnc2c1N1CCOCC1`, 4.84%.
On to `CCOC(=O)CC(NS(=O)(=O)c1ccc(NC(C)=O)cc1)c1ccc(OCC)cc1` (stereo not drawn), for which the “inhibition” value was 2.13%.
With `CN(C)c1ccc(C=c2c3ccccc3n3c2c2c([n+]3C)CCCC2)cc1` the figure was -4.87%.
To `O=C(NC1CC1)C(=O)c1c(-c2ccccc2)[nH]c2ccccc12` belongs 10.5%; to `Cc1nn(Cc2ccccc2)c(C)c1N`, 0.83%; to `S=c1sscc1-c1ccccc1`, -0.7%.
For the compound `COc1ccc(/C=C/C(=O)OCC(=O)NCCc2ccccc2)c(OC)c1`, the “inhibition” value was 1.74%.
To `COc1ccc(S(=O)(=O)N2CCOCC2)cc1NC(=O)CN1CCN(C)CC1` belongs 1.93%; to `COc1ccc(CSC2=NCCN2)cc1Cl`, 4.9%.
To `C=CCn1c(N)c(C(=O)NCCC2=CCCCC2)sc1=S` belongs 0.45%; to `O=C(CN1C(=O)c2cccc3cccc(c23)C1=O)N1CCN(Cc2ccc3c(c2)OCO3)CC1`, 0.12%.
As for `CCCn1nc([N+](=O)[O-])c(C(C#N)c2nc3ccccc3s2)c(Cl)c1=O` (stereo not drawn), the “inhibition” value was -5.69%.
For the compound `Cc1c(N2C(=O)/C(=C/c3ccccc3)SC2=S)c(=O)n(-c2ccccc2)n1C`, the “inhibition” value was 0.64%.
With `O=C(NCCN1CCOCC1)c1cc2sccc2n1Cc1ccc(Cl)cc1` the figure was -1.06%; with `CCOC(=O)CCSCC(=O)Nc1nnc(C)s1`, -0.12%.
With `O=C(CSc1ccccc1)Nc1nnc(/C=C/c2ccccc2)s1` the figure was -1.63%; with `Cc1nc(CNS(=O)(=O)c2ccc3ccccc3c2)cs1`, 1.86%.
With `CCc1nccn1C(=O)c1cnn2c(C(F)F)cc(-c3ccc(C)cc3)nc12` the figure was -2.08%; with `Cc1c(N/N=C(\C#N)C(=O)c2ccccc2)c(=O)n(-c2ccccc2)n1C`, -2.12%; with `COc1ccc2sc(NC(=O)c3ccco3)nc2c1`, 0.7%.
In the case of `CCCc1ccc2oc(C(=O)NCc3nnc(C)o3)c(C)c2c1`, the “inhibition” value was -4.06%.
With `O=C(N/N=C/c1cc(Br)c(O)c(Br)c1O)c1cccnc1` the figure was -4.64%; with `CCn1c(C(C)NC(=O)c2cccc(C)c2)nc2ccccc21` (stereo not drawn), 2.67%; with `COc1ccc(C(CCNCc2ccc(N(C)C)cc2)C(C)C)cc1` (stereo not drawn), -5.42%.
